Assay results as given in ChEMBL document CHEMBL3988442, “University of Dundee, Small-Polar-MMV Screening Library” (2021).
For some of these results: Potency and affinity values are given separately.

How the values were obtained:
Set-up in all cases: scale not given: direction of the effect not stated beside the values
[1] = target: Protein translocase subunit SecA (Escherichia coli (strain K12)) (UniProt P10408); assay: Assay to Identify E. coli SecA ATPase Inhibitors; format: functional; conditions: 30 µM
[2] = target: T1, Ubiquitin-activating enzyme e1, putative (Leishmania donovani (strain BPK282A1)) (UniProt E9BSI1); assay: Leishmania donovani Ubiquitin Activating Enzyme (LdE1); format: functional; conditions: 30 µM
T1 sequence (whole entry): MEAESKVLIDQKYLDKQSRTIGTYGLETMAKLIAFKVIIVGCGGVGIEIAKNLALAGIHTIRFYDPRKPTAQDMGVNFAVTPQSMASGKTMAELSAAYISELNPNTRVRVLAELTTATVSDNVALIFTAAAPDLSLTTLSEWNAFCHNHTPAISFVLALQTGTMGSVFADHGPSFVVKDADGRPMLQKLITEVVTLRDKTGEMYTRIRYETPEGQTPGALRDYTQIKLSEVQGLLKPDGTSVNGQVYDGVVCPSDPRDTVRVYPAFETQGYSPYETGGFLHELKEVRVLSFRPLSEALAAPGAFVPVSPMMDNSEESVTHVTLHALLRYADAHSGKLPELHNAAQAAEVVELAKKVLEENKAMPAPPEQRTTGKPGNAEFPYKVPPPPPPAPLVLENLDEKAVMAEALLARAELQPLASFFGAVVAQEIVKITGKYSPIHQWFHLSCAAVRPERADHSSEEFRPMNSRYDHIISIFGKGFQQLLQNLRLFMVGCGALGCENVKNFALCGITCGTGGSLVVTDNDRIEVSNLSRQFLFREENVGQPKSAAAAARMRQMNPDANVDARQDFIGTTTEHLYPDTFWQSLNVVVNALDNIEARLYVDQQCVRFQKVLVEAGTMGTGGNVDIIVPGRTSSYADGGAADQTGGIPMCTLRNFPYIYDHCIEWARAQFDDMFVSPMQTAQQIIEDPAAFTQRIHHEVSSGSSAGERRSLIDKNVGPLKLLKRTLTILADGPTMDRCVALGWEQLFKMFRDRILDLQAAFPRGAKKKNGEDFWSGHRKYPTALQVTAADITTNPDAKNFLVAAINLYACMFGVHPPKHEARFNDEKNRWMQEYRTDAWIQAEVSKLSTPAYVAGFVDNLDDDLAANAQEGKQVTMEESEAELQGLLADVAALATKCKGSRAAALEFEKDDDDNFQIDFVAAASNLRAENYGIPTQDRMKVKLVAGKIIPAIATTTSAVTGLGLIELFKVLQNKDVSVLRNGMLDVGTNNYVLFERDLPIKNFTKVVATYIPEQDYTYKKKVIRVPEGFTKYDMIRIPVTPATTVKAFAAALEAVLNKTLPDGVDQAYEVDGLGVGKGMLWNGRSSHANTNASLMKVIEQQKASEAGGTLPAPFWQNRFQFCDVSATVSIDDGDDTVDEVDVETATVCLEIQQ

[3] = target: AMP-activated protein kinase, AMPK (Homo sapiens) (UniProt P54646+O43741+P54619+Q9UGJ0+Q9Y478+Q13131+Q9UGI9); assay: AMP-dependent Kinase enzyme assay. An in vitro enzyme assay that detects ADP turnover that is directly proportional to AMPK activity. This uses naive AMPK that is activated during the assay with MK-8722; format: functional; conditions: 30 µM
[4] = target: Sialic acid-binding Ig-like lectin 9 (Homo sapiens) (UniProt Q9Y336); assay: Hs-Siglec9 ALPHAscreen SOP 20170721; conditions: 10 µM
[5] = system: Trypanosoma cruzi; assay: Trypanosoma cruzi phosphomannomutase and mannose-1-phosphate guanylyltransferase assay; format: functional; conditions: 10 µM
[6] = target: T2, Arginase-2, mitochondrial (Homo sapiens) (UniProt P78540); assay: in vitro enzyme assay to detect the production of urea directly proportional to the activity of Arginase II; format: functional; conditions: 33.3 µM; also: in the data most compounds retested in dose-response had high values
T2 sequence (whole entry): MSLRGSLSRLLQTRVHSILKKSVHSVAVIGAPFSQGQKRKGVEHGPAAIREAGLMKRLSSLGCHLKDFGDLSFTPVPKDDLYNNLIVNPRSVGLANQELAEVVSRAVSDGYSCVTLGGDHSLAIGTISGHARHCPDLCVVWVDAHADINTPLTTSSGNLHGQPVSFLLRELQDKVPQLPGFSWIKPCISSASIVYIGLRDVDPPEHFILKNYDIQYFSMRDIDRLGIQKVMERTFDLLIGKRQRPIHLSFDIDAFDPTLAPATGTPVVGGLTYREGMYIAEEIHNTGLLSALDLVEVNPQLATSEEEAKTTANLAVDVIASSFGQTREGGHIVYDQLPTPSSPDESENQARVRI

[7] = target: T3, Proteasome subunit beta (Trypanosoma cruzi) (UniProt O96673); assay: Trypanosoma cruzi proteasome chymotrypsin-like activity (TcProtChymo) assay.; also: in the data most compounds retested in dose-response had high values; format: functional; conditions: 9.37 µM
T3 sequence (whole entry): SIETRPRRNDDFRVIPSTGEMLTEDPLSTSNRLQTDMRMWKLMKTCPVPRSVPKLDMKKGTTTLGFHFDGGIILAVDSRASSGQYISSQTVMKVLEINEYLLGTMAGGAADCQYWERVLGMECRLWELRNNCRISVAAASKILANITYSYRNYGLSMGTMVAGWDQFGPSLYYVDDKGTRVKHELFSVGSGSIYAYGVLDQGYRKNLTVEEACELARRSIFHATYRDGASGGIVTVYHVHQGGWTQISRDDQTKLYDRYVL

[8] = species: Homo sapiens; assay: To identify inhibition of the IFN signalling (Jak-Stat) pathway via expression of an eGFP reporter gene under the control of an IFN-stimulated response element (ISRE) containing MxA promoter.; format: functional; conditions: 30 µM
[9] = target: T4, Tyrosyl-tRNA synthetase, putative (Trypanosoma cruzi (strain CL Brener)) (UniProt Q4DSP6); assay: Trypanosoma cruzi tyrosyl tRNA synthetase (TcYRS) _High Tyrosine SOP; format: functional; conditions: 30 µM; also: in the data most compounds retested in dose-response had high values
T4 sequence (whole entry): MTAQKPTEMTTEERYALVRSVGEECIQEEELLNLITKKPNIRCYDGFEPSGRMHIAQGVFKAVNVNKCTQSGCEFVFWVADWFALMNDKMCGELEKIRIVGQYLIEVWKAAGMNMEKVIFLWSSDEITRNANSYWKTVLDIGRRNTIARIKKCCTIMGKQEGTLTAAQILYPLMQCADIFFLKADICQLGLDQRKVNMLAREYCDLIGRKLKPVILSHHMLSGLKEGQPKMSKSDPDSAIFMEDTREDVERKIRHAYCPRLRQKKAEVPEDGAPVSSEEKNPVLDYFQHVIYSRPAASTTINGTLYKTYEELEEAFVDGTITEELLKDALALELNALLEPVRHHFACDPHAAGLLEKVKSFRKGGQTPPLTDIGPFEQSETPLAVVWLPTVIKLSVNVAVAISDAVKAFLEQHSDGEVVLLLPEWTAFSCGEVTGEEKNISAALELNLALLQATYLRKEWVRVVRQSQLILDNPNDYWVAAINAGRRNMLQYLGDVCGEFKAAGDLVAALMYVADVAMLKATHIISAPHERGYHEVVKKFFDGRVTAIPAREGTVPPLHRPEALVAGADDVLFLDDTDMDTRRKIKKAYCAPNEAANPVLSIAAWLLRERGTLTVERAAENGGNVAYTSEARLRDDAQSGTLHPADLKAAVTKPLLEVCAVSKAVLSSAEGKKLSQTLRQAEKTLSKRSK

[10] = target: T4, Tyrosyl-tRNA synthetase, putative (Trypanosoma cruzi (strain CL Brener)); assay: Trypanosoma cruzi tyrosyl tRNA synthetase (TcYRS) SOP; format: functional; conditions: 30 µM
[11] = target: Chromo domain-containing protein 1 (Saccharomyces cerevisiae (strain ATCC 204508 / S288c) (Baker's yeast)) (UniProt P32657); assay: ScCHD-1 Enzyme Inhibition Assay; format: functional; conditions: 30 µM; also: in the data most compounds retested in dose-response had high values
Chromo domain-containing protein 1 (Saccharomyces cerevisiae (strain ATCC 204508 / S288c) (Baker's yeast)), sequence (P32657 whole entry, the tested form may be a part): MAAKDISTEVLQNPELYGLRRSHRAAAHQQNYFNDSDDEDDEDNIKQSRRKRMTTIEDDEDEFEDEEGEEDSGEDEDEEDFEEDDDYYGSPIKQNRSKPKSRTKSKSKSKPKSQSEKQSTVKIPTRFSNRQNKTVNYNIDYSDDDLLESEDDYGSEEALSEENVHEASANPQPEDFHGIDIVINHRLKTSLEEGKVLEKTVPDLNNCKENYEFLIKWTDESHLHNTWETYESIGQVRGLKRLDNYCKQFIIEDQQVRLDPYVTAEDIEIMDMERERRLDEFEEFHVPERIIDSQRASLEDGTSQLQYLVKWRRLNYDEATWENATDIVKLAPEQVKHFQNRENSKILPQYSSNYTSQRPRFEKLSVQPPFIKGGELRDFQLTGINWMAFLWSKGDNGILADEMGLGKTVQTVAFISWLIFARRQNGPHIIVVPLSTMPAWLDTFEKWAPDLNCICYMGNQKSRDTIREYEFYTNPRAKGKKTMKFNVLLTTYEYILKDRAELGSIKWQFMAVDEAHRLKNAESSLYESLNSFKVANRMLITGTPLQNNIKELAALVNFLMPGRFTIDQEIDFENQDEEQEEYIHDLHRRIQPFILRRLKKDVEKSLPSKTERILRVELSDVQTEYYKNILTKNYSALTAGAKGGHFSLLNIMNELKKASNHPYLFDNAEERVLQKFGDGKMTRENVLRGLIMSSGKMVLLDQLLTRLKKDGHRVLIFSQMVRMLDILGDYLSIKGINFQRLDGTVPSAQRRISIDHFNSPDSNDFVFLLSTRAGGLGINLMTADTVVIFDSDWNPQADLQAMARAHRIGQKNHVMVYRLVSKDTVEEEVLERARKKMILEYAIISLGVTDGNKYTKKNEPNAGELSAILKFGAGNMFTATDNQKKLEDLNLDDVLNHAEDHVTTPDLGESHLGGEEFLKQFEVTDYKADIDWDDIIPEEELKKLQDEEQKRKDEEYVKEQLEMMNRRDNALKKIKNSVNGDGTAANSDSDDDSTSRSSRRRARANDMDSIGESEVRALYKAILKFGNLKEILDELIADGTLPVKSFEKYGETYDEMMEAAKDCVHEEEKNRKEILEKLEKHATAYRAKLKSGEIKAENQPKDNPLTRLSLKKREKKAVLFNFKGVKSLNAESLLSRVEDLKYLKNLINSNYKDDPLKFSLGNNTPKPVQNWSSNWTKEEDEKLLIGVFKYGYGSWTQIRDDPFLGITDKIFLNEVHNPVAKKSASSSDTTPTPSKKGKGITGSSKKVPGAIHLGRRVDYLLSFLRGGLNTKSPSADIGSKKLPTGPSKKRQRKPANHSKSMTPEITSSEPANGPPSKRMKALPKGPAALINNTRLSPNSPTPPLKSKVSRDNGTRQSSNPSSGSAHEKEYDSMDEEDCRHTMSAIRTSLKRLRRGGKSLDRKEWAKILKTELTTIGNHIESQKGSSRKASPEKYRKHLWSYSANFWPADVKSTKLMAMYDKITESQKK

Sialic acid-binding Ig-like lectin 9 (Homo sapiens), sequence (Q9Y336 whole entry): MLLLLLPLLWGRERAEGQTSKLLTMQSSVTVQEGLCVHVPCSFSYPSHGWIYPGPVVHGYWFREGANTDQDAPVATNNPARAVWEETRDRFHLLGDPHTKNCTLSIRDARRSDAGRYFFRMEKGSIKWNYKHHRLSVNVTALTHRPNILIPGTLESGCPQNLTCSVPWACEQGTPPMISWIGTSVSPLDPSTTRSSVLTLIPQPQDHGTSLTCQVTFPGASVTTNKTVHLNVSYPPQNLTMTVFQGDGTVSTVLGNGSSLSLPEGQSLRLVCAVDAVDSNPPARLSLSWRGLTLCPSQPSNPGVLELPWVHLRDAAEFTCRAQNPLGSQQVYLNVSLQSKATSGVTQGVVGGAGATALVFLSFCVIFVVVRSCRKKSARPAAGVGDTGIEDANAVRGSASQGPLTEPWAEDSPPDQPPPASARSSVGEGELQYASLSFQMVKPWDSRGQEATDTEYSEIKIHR
Protein translocase subunit SecA (Escherichia coli (strain K12)), sequence (P10408 whole entry): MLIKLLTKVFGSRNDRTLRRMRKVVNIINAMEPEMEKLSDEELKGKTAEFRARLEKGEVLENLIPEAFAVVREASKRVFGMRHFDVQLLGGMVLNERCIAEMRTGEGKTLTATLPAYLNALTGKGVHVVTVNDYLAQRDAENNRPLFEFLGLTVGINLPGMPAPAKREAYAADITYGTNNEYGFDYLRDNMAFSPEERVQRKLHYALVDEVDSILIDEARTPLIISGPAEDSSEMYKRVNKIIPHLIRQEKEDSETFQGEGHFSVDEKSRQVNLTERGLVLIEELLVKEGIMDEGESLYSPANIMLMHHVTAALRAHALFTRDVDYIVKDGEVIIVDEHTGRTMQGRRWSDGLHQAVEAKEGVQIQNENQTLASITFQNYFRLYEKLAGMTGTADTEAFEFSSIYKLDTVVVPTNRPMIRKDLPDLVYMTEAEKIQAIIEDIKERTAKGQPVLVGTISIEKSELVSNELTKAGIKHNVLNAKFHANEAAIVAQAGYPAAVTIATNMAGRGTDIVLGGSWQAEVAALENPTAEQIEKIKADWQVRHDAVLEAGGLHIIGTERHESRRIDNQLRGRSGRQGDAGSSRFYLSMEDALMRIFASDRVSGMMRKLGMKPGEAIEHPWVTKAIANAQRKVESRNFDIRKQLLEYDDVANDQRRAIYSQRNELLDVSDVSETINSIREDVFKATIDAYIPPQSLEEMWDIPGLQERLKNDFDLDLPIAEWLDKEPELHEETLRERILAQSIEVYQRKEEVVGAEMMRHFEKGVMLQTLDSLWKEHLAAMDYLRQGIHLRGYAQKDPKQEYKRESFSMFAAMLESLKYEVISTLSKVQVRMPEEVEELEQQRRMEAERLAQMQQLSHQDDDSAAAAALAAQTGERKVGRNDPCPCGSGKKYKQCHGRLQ

SMILES | Percent Effect [1] [%] | Percent Effect [2] [%] | Percent Effect [3] [%] | Percent Effect [4] [%] | Percent Effect [5] [%] | Percent Effect [6] [%] | Percent Effect [7] [%] | Percent Effect [8] [%] | Percent Effect [9] [%] | Percent Effect [10] [%] | Percent Effect [11] [%]
Cc1nn(C)c(C)c1C1CCCN1CC(=O)Nc1ccncc1 (stereo not drawn) | -3.89 | -2.7 | -12 | -1.63 | -3.49 | 4.41 | -2.88 | 7.51 | -0.493 | -11.1 | 4.66
O=C(Cc1ccc2c(c1)OCO2)N1CCCN(c2ccccc2)CC1 | -6.04 | 13.7 | 3.46 | 5.03 | 0.992 | -2 | 4.54 | 10.8 | 3.12 | 11.1 | -0.294
CCCN(CC1COc2ccccc2O1)C(=O)CCn1cncn1 (stereo not drawn) | -3.98 | 13.2 | -1.36 | -1.88 | -1.5 | -0.383 | 8.52 | 0.478 | 7.35 | 17.1 | -2.23
O=C(c1ccncc1)N1CCC(c2nc(O)cc(-c3cccnc3)n2)C1 (stereo not drawn) | -0.62 | 21.3 | -34.2 | -1.55 | 3.74 | 26.8 | 8.55 | 17.1 | 8.51 | 11.5 | -5.75
CC(C)N(C)Cc1nnc2n1CCCN(C(=O)c1ccco1)C2 | -1.99 | 10.4 | 3.35 | 2.67 | 1.08 | 13.6 | 14.3 | 24.5 | 7.41 | 14.1 | -7.03
O=C(NCc1ccc(OCC2CC2)nc1)c1c(F)cccc1F | -0.518 | 2.63 | 4.21 | -0.689 | -5.16 | -11.8 | 15.1 | 11.7 | 3.19 | 7.79 | -4.74
COc1cc(C(=O)NS(=O)(=O)c2cccc(C#N)c2)ccc1C | -1.35 | -10.8 | -1.79 | 1.78 | 7.15 | -0.554 | 2.33 | 10.3 | -5.94 | -1.22 | -2.42
CCc1nnsc1C(=O)N1CCOC(c2nc(C)n[nH]2)C1 (stereo not drawn) | -5.12 | 8.86 | -2.61 | -4.1 | 0.718 | -0.215 | 8.23 | -0.829 | 5.21 | 17.7 | -30.2
